Where “and” joins values, the source holds several entries; their conditions need not be identical. Identical values can stand only once. Records with an inconclusive call do not appear. Calls of active or inactive are those of the source. Unless noted, the call rests on the fitted dose curve; in most records, active means well fitted curve in the direction sought with a large enough effect; inconclusive means small, poorly fitted or top-dose-only effect, or another doubt; inactive means no such curve, though single readings can be large; an effect the other way counts as inactive or inconclusive.
Key:
[1] = Cell Viability - HepG2 (AID 433; calls by dose curve;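 further: potency means the concentration at half of the fitted maximal effect; cells exposed to compound for 40 hours; potency for ATP loss meaning cytotoxicity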); conditions: qHTS
In short: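 ATP luminescence (CellTiter-Glo) after 40 h compound exposure, 37 °C, HepG2, 1500 cells/well, complete medium. Normalized: DMSO = basal, 100 uM tamoxifen = 100% inhibition. AC50 via standard Hill equation.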

[2] = Cell Viability - HUV-EC-C (AID 542); conditions: HUV-EC-C endothelial cell viability, qHTS; series mostly up to 92.2 µM;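 further: cells exposed to compound for 40 hours; on the % scale 0 is the no-effect control and ±100 the full control effect; nearly all actives have a fitted effect of over 35% in size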
In short: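 Decrease in cellular ATP, quantified by luciferase luminescence, reflects toxicity in normal human vascular endothelial HUV-EC-C cells given compound for 40 hr in complete culture medium. Values are AC50s from concentration-response curves.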

[3] = Cellular Toxicity (caspase-3) NIH 3T3 (AID 666); conditions: NIH 3T3 caspase-3 activation, apoptosis/toxicity; series mostly up to 92.2 µM;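 further: 0% = DMSO basal and 100% = 100 µM tamoxifen stimulation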
In short: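 Concentration-response qHTS in NIH 3T3 mouse fibroblasts scores caspase-3/7 activation as rising luminescence after 16 hr compound exposure. Signals are scaled between DMSO-only and 100 uM tamoxifen.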

[4] = Cell Viability - LYMP2-001 (AID 921); conditions: LYMP2-001 lymphoblastoid cell viability; series mostly up to 92.2 µM;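 further: 0% = DMSO only and full inhibition = tetraoctylammonium bromide control wells; nearly all actives have a fitted effect of over 70% in size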
In short: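 CellTiter-Glo luminescence (intracellular ATP) after 24 hr compound exposure at 37 C, 2500 lymphoblastoid cells/well in complete medium. AC50 fitted with standard Hill equation; tetraoctylammonium bromide positive control.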

[5] = MultiTox-Fluor Cytotoxicity Assay - LYMP1-001 - Dead Cells (AID 946); conditions: LYMP1-001 lymphoblastoid cells, dead-cell protease fluorescence; series mostly up to 92.2 µM;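 further: 0% = DMSO and 100% = tetraoctylammonium bromide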
In short: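 Seed 2500 LYMP1-001 cells/well, incubate 5 hr at 37 C; add compound, 16 hr at 37 C; add MultiTox-Fluor reagent, 60 min RT; read dead-cell fluorescence Ex/Em=485/520. Normalize to DMSO and 15 uM tetraoctylammonium bromide.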

[6] = MultiTox-Fluor Cytotoxicity Assay - LYMP1-002 - Live Cells (AID 955); conditions: LYMP1-002 lymphoblastoid live-cell protease fluorescence viability; series mostly up to 46.1 µM;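 further: cells exposed to compound for 16 hours; on the % scale 0 is the no-effect control and ±100 the full control effect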
In short: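 Cytotoxicity in the human lymphoblastoid line LYMP1-002 is measured as loss of live-cell protease activity after 16 h treatment in complete culture medium. AC50 is derived from Hill-equation fits of qHTS concentration-response data.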

[7] = Cell Viability - LYMP2-003 (AID 965); conditions: LYMP2-003 lymphoblastoid cell viability; series mostly up to 92.2 µM;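 further: cells exposed to compounds for 24 h before reading; 0% = DMSO only and full effect = 92 µM tetraoctylammonium bromide; nearly all actives have a fitted effect of over 50% in size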
In short: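 CellTiter-Glo luminescence (cellular ATP) after 24 h compound exposure at 37 C in complete medium; 2500 cells/well, 5 h settling beforehand. Concentration-response fitted to standard Hill equation for AC50. Tetraoctylammonium bromide served as positive control.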

[8] = Cell Viability - LYMP2-015 (AID 971); conditions: LYMP2-015 lymphoblastoid cell viability; series mostly up to 92.2 µM;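 further: 0% = DMSO only and full effect = 92 µM tetraoctylammonium bromide; nearly all actives have a fitted effect of over 55% in size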
In short: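 Acute toxicity was scored as a concentration-dependent drop in intracellular ATP in lymphoblastoid cells after 24 hr compound exposure in complete medium. Detection used CellTiter-Glo luciferase luminescence.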

[9] = Cell Viability - LYMP2-023 (AID 975); conditions: LYMP2-023 lymphoblastoid cell viability; series mostly up to 92.2 µM;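 further: cellular ATP measured by luciferase luminescence as viability proxy; cells exposed to compound for 24 hours at 37 °C; plate controls were DMSO only for no effect and 92 µM tetraoctylammonium bromide control for full effect; nearly all actives have a fitted effect of over 55% in size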
In short: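 Concentration-dependent drop in intracellular ATP measures acute cytotoxicity in a human lymphoblastoid line treated for 24 hours in complete culture medium. AC50 values are taken from Hill-equation fits of qHTS data.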

[10] = Cell Viability - LYMP2-006 (AID 978); conditions: LYMP2-006 lymphoblastoid cell viability, qHTS; series mostly up to 92.2 µM;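 further: cells exposed to compound for 24 hours; on the % scale 0 is the no-effect control and ±100 the full control effect; nearly all actives have a fitted effect of over 60% in size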
In short: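 qHTS, 1536-well; 2500 cells/well, 5 hr 37 C; cpd 24 hr 37 C; CellTiter-Glo 30 min RT; luminescence. Tetraoctylammonium bromide pos. ctrl. AC50 via Hill eqn.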

[11] = Cell Viability - LYMP2-012 (AID 982); conditions: LYMP2-012 lymphoblastoid cell viability qHTS; series mostly up to 92.2 µM;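 further: cellular ATP by luciferase luminescence where a drop means cytotoxicity; cells exposed to compound for one day before reading; 0% = DMSO only and full loss = 92 µM tetraoctylammonium bromide; nearly all actives have a fitted effect of over 55% in size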
[12] = Cell Viability - LYMP2-026 (AID 989); conditions: LYMP2-026 lymphoblastoid cell viability, qHTS; series mostly up to 92.2 µM; further: on the % scale 0 is the no-effect control and ±100 the full control effect; nearly all actives have a fitted effect of over 50% in size
In short: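 Concentration-dependent loss of intracellular ATP in human lymphoblastoid cells after 24 hr at 37 C, quantified by luciferase luminescence. AC50 derived from standard Hill equation.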

[13] = target: Vitamin D3 receptor (Homo sapiens) (UniProt P11473); experiment: qHTS assay for small molecule agonists of vitamin D receptor signaling (AID 588543; calls by dose curve;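 further: 0% = DMSO basal and 100% = reference agonist control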); conditions: HEK293T VDR-UAS-bla, beta-lactamase ratio, 16 h; series mostly up to 76.8 µM
In short: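 β-lactamase reporter, VDR-UAS-bla HEK293T, agonist mode. Cells plated 5 h at 37 °C, compound titration 16 h at 37 °C, CCF4 dye 2 h RT, ratio 460/530 nm. Hill fit → EC50, efficacy vs 50 nM 1α,25-(OH)2D3.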

[14] = target: Nuclear receptor subfamily 1 group I member 2 (Rattus norvegicus) (UniProt Q9R1A7); experiment: qHTS assay for small molecule activators of the rat pregnane X receptor (rPXR) signaling pathway (AID 651751; call rule not given here; further: 0% is about no effect); conditions: rPXR reporter cells, luciferase (One-Glo), 24 h
[15] = qHTS assay for small molecule activators of the human pregnane X receptor (PXR) signaling pathway (AID 720659; call rule not given here; further: 0% is about no effect); conditions: DPX-2 HepG2 CYP3A4-luciferase, 24 h; series mostly up to 92.3 µM
[16] = Cellular Toxicity (caspase-3) HUV-EC-C (AID 656); conditions: HUV-EC-C cells, caspase-3 activation (apoptosis), vehicle = 0, 100 µM tamoxifen = 100%; series mostly up to 92.2 µM;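 further: 0% = DMSO basal and 100% = 100 µM tamoxifen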
In short: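 Luminescent caspase-3/7 activation (aminoluciferin substrate cleavage) in HUV-EC-C cells after 16 hr compound exposure, 37°C. Signal normalized to DMSO basal and 100 uM tamoxifen as 100%; AC50 from concentration-response fitted with the Hill equation.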

[17] = Cellular Toxicity (caspase-3) H-4-II-E (AID 663); conditions: H-4-II-E rat hepatoma; Potency: caspase-3 activation; series mostly up to 92.2 µM;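 further: cells exposed to compound for 16 hr before readout; 0% = DMSO basal and 100% = 100 µM tamoxifen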
In short: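 Luminescence from caspase-cleaved aminoluciferin substrate, read 20 min after reagent addition, reports caspase 3/7 activation in rat H-4-II-E cells after 16 hr compound exposure. Normalized to DMSO (basal) and 100 uM tamoxifen (100%); AC50 from Hill fits.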

[18] = Cellular Toxicity (caspase-3) Renal Proximal Tubule (AID 667); conditions: renal proximal tubule cells; series mostly up to 91.7 µM;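 further: cells exposed to compound for 16 hours at 37 °C before detection; 0% = DMSO basal and 100% = 10 µM staurosporine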
In short: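 Luminescent caspase 3/7 signal from peptide-aminoluciferin cleavage measures apoptosis in freshly isolated rat kidney proximal tubule cells after 16 h compound exposure. Concentration-response data are normalized to DMSO and 10 uM staurosporine, and AC50 values come from Hill equation fits.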

[19] = Cell Viability - LYMP1-003 - Assay at 40 hr (AID 964); conditions: LYMP1-003 lymphoblastoid viability; series mostly up to 92.2 µM; further: on the % scale 0 is the no-effect control and ±100 the full control effect; nearly all actives have a fitted effect of over 60% in size
In short: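 This qHTS cytotoxicity screen treats human lymphoblastoid cells (LYMP1-003) with compounds for 40 hr and quantifies cellular ATP via luciferase luminescence.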

[20] = qHTS assay for small molecule disruptors of the mitochondrial membrane potential - 5 hr assay (AID 651755; calls by dose curve; further: on the % scale 0 is the no-effect control and ±100 the full control effect; nearly all actives have a fitted effect of over 40% in size); conditions: JC-1-type ratio dye; series mostly up to 92.2 µM
In short: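 HepG2 cells, attached overnight at 37C, were exposed to compound or DMSO for 5 hr at 37C, 5% CO2. Mito-MPS dye was then added for 30 min, and fluorescence read at 490/535 nm (monomers) and 540/590 nm (aggregates).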

Sequence of Nuclear receptor subfamily 1 group I member 2 (Rattus norvegicus) (Q9R1A7 whole entry, looked up): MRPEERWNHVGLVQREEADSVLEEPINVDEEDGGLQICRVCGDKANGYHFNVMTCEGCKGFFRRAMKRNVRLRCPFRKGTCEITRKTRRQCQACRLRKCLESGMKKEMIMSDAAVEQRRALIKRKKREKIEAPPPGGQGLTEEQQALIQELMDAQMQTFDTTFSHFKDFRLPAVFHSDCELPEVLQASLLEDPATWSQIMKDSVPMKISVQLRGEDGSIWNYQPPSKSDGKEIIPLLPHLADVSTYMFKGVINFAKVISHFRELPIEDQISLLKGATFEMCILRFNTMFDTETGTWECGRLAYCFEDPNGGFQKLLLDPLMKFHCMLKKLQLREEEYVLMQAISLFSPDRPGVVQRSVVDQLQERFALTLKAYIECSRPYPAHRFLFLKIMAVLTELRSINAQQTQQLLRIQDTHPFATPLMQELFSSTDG
Sequence of Vitamin D3 receptor (Homo sapiens) (P11473 whole entry, looked up): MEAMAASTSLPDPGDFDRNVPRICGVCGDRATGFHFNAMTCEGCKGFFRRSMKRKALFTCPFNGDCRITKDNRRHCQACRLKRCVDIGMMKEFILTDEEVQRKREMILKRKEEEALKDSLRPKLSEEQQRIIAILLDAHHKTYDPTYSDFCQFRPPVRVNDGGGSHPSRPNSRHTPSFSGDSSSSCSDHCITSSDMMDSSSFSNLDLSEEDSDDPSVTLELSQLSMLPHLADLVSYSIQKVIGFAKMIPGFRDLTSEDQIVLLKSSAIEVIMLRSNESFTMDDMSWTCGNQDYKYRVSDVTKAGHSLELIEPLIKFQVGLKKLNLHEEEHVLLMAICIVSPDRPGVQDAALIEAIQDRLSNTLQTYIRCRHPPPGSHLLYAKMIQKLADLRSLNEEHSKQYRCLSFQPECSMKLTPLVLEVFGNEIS

CC(C)(C)c1ccccc1O
inactive: Potency [1] > 92 µM | Potency [2] | Potency [3] | Potency [4] | outcome [5] | outcome [6] | Potency [7] | Potency [8] | Potency [9] | Potency [10] | Potency [11] | Potency [12] | outcome [13] | max response [14] -1.16% and -0.87% | outcome [15]

CC(C)(Cl)[N+](=O)[O-]
inactive: Potency [1] > 92 µM | Potency [2] | outcome [16] | Potency [17] | outcome [18] | Potency [4] | outcome [5] | outcome [6] | Potency [19] | Potency [7] | Potency [8] | Potency [9] | Potency [10] | Potency [11] | Potency [12] | outcome [13] | Potency [20] | max response [14] 2.49% | outcome [15]

COc1ccccc1N
inactive: Potency [1] > 92 µM | Potency [2] | Potency [17] | Potency [3] | outcome [18] | Potency [4] | outcome [5] | outcome [6] | Potency [19] | Potency [7] | Potency [8] | Potency [9] | Potency [11] | Potency [12] | Potency [20] | max response [14] 20.9% | outcome [15]

Oc1cccc(Cl)c1Cl
inactive: Potency [1] > 92 µM | Potency [2] | outcome [16] | Potency [17] | outcome [18] | Potency [4] | outcome [5] | outcome [6] | Potency [19] | Potency [10] | Potency [11] | Potency [12] | Potency [20] | max response [14] -2.09% | outcome [15]

CCN(N=O)C(N)=O
inactive: Potency [1] > 92 µM | Potency [2] | outcome [16] | Potency [17] | Potency [3] | outcome [18] | Potency [4] | outcome [5] | outcome [6] | Potency [19] | Potency [7] | Potency [8] | Potency [9] | Potency [10] | Potency [11] | Potency [12] | outcome [13] | Potency [20] | outcome [15]

COP(=S)(OC)SCn1nnc2ccccc2c1=O
inactive: Potency [1] > 92 µM | Potency [2] | outcome [16] | Potency [3] | outcome [18] | Potency [4] | outcome [5] | outcome [6] | Potency [19] | Potency [7] | Potency [8] | Potency [9] | Potency [10] | Potency [11] | Potency [12] | outcome [13] | max response [14] 0.903% and 4.17%

Cc1cc(C)cc(OP(=O)(Oc2cc(C)cc(C)c2)Oc2cc(C)cc(C)c2)c1
inactive: Potency [1] > 92 µM | Potency [2] | Potency [17] | Potency [3] | outcome [18] | outcome [6] | Potency [19] | Potency [7] | Potency [9] | Potency [10] | Potency [11] | Potency [12] | outcome [13]

CC(C)(COCC1CO1)COCC1CO1 (stereo not drawn)
inactive: Potency [1] > 92 µM | Potency [2] | outcome [16] | Potency [17] | Potency [3] | outcome [18] | Potency [4] | outcome [5] | outcome [6] | Potency [19] | Potency [7] | Potency [8] | Potency [9] | Potency [10] | Potency [11] | Potency [12] | outcome [13] | Potency [20] | max response [14] 1.93% | outcome [15]

CCOS(C)(=O)=O
inactive: Potency [1] > 92 µM | outcome [16] | Potency [3] | outcome [18] | Potency [4] | outcome [5] | outcome [6] | Potency [19] | Potency [7] | Potency [8] | Potency [9] | Potency [10] | Potency [12] | outcome [13] | Potency [20] | max response [14] 1.86% | outcome [15]

O=S(=O)(O)F
inactive: Potency [1] > 92 µM | Potency [2] | outcome [16] | Potency [17] | Potency [3] | Potency [4] | outcome [5] | outcome [6] | Potency [19] | Potency [7] | Potency [8] | Potency [10] | Potency [11] | outcome [13] | Potency [20] | max response [14] 0.583% | outcome [15]

Oc1cc(Cl)cc(Cl)c1
inactive: Potency [1] > 92 µM | Potency [2] | outcome [16] | Potency [17] | Potency [3] | outcome [18] | Potency [4] | outcome [5] | outcome [6] | Potency [19] | Potency [7] | Potency [8] | Potency [9] | Potency [10] | Potency [11] | Potency [12] | outcome [13] | max response [14] 0.776% | outcome [15]

BrC(Br)Br
inactive: Potency [1] > 92 µM | Potency [2] | outcome [16] | Potency [3] | outcome [18] | Potency [4] | outcome [5] | Potency [19] | Potency [7] | Potency [8] | Potency [9] | Potency [10] | Potency [11] | Potency [12] | outcome [13] | Potency [20] | max response [14] 0.0785% | outcome [15]

C[N+](=O)[O-]
inactive: Potency [2] | outcome [16] | Potency [17] | Potency [3] | outcome [18] | Potency [4] | outcome [5] | outcome [6] | Potency [19] | Potency [7] | Potency [8] | Potency [9] | Potency [10] | Potency [11] | Potency [12] | outcome [13] | Potency [20]

C=C(Cl)CSC(=S)N(CC)CC
inactive: Potency [2] | outcome [16] | Potency [17] | Potency [3] | outcome [18] | Potency [4] | outcome [5] | outcome [6] | Potency [19] | Potency [9] | Potency [10] | Potency [11] | Potency [12] | outcome [13] | Potency [20] | max response [14] 1.65% | outcome [15]

COC(=O)Nc1nc2ccccc2[nH]1
inactive: Potency [1] > 92 µM | outcome [16] | Potency [17] | Potency [3] | outcome [18] | outcome [6] | Potency [7] | Potency [9] | Potency [10] | Potency [11] | Potency [12] | outcome [13] | Potency [20]

Source: PubChem BioAssay (NCATS)
